The record followed here is PubChem BioAssay (Tox21).

Records with an inconclusive call do not appear. Entries that show only a call come without a potency. The source made the active and inactive calls. Calls follow the shape of the full dose curve.

The test concerns the target Beta-2 adrenergic receptor (Homo sapiens) (UniProt P07550). Description: Adrenergic beta2 receptor (ADRB2) small molecule agonists, cell-based qHTS assay (AID 1963593).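 Also: CHO cells stably overexpressing human ADRB2.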 The note with it: CHO-ADRB2 cells, cAMP HTRF, 30 min; series mostly up to 92.4 µM. The procedure, abridged:
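CHO cells stably over-expressing ADRB2 were plated overnight at 37C, then dosed with compounds plus a stimulation mix containing 100uM IBMX and 25uM Ro-20-1724 for 0.5hr at room temperature. cAMP was measured by HTRF competition, 1hr.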

Beta-2 adrenergic receptor (Homo sapiens), sequence (P07550 whole entry, looked up): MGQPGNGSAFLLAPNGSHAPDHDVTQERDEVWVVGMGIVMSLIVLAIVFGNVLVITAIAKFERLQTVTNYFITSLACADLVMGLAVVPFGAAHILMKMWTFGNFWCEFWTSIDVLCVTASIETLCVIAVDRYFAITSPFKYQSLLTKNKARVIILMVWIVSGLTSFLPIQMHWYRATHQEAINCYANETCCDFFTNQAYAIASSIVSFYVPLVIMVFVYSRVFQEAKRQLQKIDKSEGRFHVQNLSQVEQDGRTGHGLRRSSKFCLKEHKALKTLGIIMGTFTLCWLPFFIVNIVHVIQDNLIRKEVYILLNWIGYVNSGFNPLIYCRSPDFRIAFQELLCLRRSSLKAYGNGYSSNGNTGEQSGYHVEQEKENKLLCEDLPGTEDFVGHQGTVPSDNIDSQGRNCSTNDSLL

In the case of `CC(C)C(=O)OCC(C)(C)C(OC(=O)C(C)C)C(C)C` (stereo unspecified), the Potency result is “inactive”.
For `NC(=O)c1cc([N+](=O)[O-])cc([N+](=O)[O-])c1`, the Potency result was “inactive”.
Regarding `O=C(O)c1nc(Cl)ccc1Cl`, the Potency entry was “inactive”.
In the case of `[P]#[In]` it was “inactive”.
As to `OCCCl`, the Potency entry was “inactive”.
In the case of `CC(C)=CC1C(C(=O)OCN2C(=O)C3=C(CCCC3)C2=O)C1(C)C` (stereo unspecified), the Potency result is “inactive”.
In the case of `CCCCCCCCOC(=O)c1ccc(C(=O)OCCCCCCCC)c(C(=O)OCCCCCCCC)c1` it was “inactive”.
For the molecule `CCC(C)(C#N)N=NC(C)(C#N)CC` (stereo unspecified), the Potency entry is “inactive”.
Turning to `COC(=O)c1ccccc1N`, the Potency result was “inactive”.
In the case of `Cc1ccc(CCl)cc1`, the Potency result is “inactive”.
Turning to `CNC(=O)Oc1ccccc1C1OCCO1`, the Potency result is “inactive”.
Consider `ClCCOCCCl`, for which the Potency entry is “inactive”.
As for `OCC1CO1` (stereo unspecified), the Potency entry was “inactive”.
Next, `NCc1cccnc1`: “inactive”.
In the case of `CCCCC(C#N)(Cn1cncn1)c1ccc(Cl)cc1` (stereo unspecified) it was “inactive”; in that of `ClC(Cl)(Cl)c1ccccc1`, “inactive”.
In the case of `C=CCOCC1CO1` (stereo unspecified), the Potency entry is “inactive”.
As for `CC(Oc1ccc(Cl)cc1Cl)C(=O)O` (stereo unspecified), the Potency entry is “inactive”.
For the molecule `O=S(=O)(c1ccccc1)c1ccccc1`, the Potency result was “inactive”.
`O=C(O)COc1ccc(Cl)cc1Cl`: the Potency entry is “inactive”.
With `COc1ccc(O)c(C(C)(C)C)c1`, the Potency entry is “inactive”.
As for `C[N+]1(C)CCCCC1`, the Potency result is “inactive”.
With `COc1ccc2c3c1O[C@H]1[C@@H](O)C=C[C@H]4[C@@H](C2)N(C)CC[C@@]341`, the Potency result is “inactive”.
Turning to `Sc1ccccc1Cl`, the Potency result is “inactive”.
For `CN(N=O)C(N)=O`, the Potency result was “inactive”.
Turning to `C=CCOC(N)=O`, the Potency result is “inactive”.
In the case of `O=[N+]([O-])CCO`, the Potency result is “inactive”.
With `Nc1nc(N)nc(Cl)n1`, the Potency entry is “inactive”.
Consider `CC(C)CCCCCCOC(=O)c1ccccc1C(=O)OCCCCCCC(C)C`, for which the Potency entry is “inactive”.
On to `CC(C#N)CCC#N` (stereo unspecified), for which the Potency entry is “inactive”.
Turning to `CCC(=O)Nc1ccc(Cl)c(Cl)c1`, the Potency entry is “inactive”.
In the case of `CCOC(=O)Nc1cccc(OC(=O)Nc2ccccc2)c1`, the Potency result was “inactive”.
On to `COC(=O)Nc1cccc(OC(=O)Nc2cccc(C)c2)c1`, for which the Potency result is “inactive”.
Turning to `CCCCC(CC)CO[N+](=O)[O-]` (stereo unspecified), the Potency result was “inactive”.
Turning to `c1ccc(N=Nc2ccccc2)cc1`, the Potency result is “inactive”.
As to `BrCCBr`, the Potency entry was “inactive”.
Next, `CNC(=S)S`: “inactive”; `O=C(NCO)NCO`: “inactive”.
As to `Cc1cc(Cl)ccc1OCC(=O)O`, the Potency entry is “inactive”.
In the case of `Cc1cccc(C)c1NC(=O)CN1CCCC1=O`, the Potency entry was “inactive”.
Turning to `CCC(=O)O[C@H]1CC[C@H]2[C@@H]3CCC4=CC(=O)CC[C@]4(C)[C@H]3CC[C@]12C`, the Potency entry is “inactive”.
As for `CCCCCCCCCCBr`, the Potency entry is “inactive”.
As for `COC(=O)NC(=S)Nc1ccccc1NC(=S)NC(=O)OC`, the Potency result is “inactive”.
Take `Cc1ccc(N=CN(C)C=Nc2ccc(C)cc2C)c(C)c1`: the Potency entry is “inactive”.
As for `Cc1ccc(O)c(C)c1`, the Potency result is “inactive”.
On to `C=CCOC(Cn1ccnc1)c1ccc(Cl)cc1Cl` (stereo unspecified), for which the Potency entry is “inactive”.
For the molecule `C=CCc1ccc2c(c1)OCO2`, the Potency entry was “inactive”.
As to `O=P1(N(CCCl)CCCl)NCCCO1` (stereo unspecified), the Potency entry was “inactive”.
Next, `C#CCO`: “inactive”; `O=C(O)C(Cl)(Cl)Br`: “inactive”; `Cc1ccccc1O`: “inactive”.
Take `[N-]=[N+]=CC(=O)OC[C@H](N)C(=O)O`: the Potency entry was “inactive”.
Next, `CCOC(=O)C1(c2ccccc2)CCN(CCC(C#N)(c2ccccc2)c2ccccc2)CC1`: “inactive”; `CC(C)c1cccc(C(C)C)c1O`: “inactive”; `COC(=O)c1ccccc1CS(=O)(=O)NC(=O)Nc1nc(OC)cc(OC)n1`: “inactive”.
Regarding `N#CN=C(N)N`, the Potency result was “inactive”.
`CCCC1COC(Cn2cncn2)(c2ccc(Cl)cc2Cl)O1` (stereo unspecified): the Potency entry was “inactive”.
With `O=[N+]([O-])c1ccc(Oc2ccc(Cl)cc2Cl)cc1`, the Potency entry is “inactive”.
As to `CCC(=O)O[C@@H]1C=C2CCC3C(CCC4(C)C3CC[C@@H]4OC(=O)CC)C2CC1` (stereo partly specified), the Potency entry is “inactive”.
For the molecule `CC(=O)C(Cl)Cl`, the Potency entry was “inactive”.
In the case of `CCC1(CC)C(=O)C=CNC1=O` it was “inactive”; in that of `O=C(CBr)c1ccc(O)cc1`, “inactive”; in that of `O=[N+]([O-])c1cc([As](=O)(O)O)ccc1O`, “inactive”.
With `CN(C)CCc1ccc(O)cc1`, the Potency entry was “inactive”.
Next, `C1CCC(NC2CCCCC2)CC1`: “inactive”; `O=C(O)CCCc1ccc(N(CCCl)CCCl)cc1`: “inactive”.
As to `CC(O)CN(CC(C)O)CC(C)O` (stereo unspecified), the Potency entry is “inactive”.
In the case of `Nc1ccc(Cc2ccc(N)cc2)cc1` it was “inactive”.
Next, `O=C(O)c1nn(Cc2ccc(Cl)cc2Cl)c2ccccc12`: “inactive”; `N#CCNCC#N`: “inactive”.
With `NNC(=S)NN`, the Potency entry is “inactive”.
